Among all 1,200 compounds or so, about 60 (5%) were called active. Roughly 1% stayed inconclusive and do not appear here.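 Rule for the calls: active = Decreasing signal and fitted IC50 at most twice the top valid tested dose; inconclusive = Bad fit or a level curve showing 30 to 70% inhibition; inactive = the rest.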 The list is a sample of the results. Results with a measured potency or affinity are listed apart.
These compounds were tested against NAD-dependent protein deacylase sirtuin-5, mitochondrial (Homo sapiens) (UniProt Q9NXA8) (assay: SIRT5 desuccinylase inhibitors, dose response, biochemical, fluorescence imaging, cherry-pick, set 5 (AID 720591;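 note: 0% = median of neutral control wells and -100% = median of positive control wells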)). Details: Purified SirT5, succinyl-peptide AMC, trypsin-coupled fluorescence; series mostly up to 15 µM; activity change, negative = inhibition: at the top concentration.
Chain of NAD-dependent protein deacylase sirtuin-5, mitochondrial (Homo sapiens) (Q9NXA8 whole entry, looked up): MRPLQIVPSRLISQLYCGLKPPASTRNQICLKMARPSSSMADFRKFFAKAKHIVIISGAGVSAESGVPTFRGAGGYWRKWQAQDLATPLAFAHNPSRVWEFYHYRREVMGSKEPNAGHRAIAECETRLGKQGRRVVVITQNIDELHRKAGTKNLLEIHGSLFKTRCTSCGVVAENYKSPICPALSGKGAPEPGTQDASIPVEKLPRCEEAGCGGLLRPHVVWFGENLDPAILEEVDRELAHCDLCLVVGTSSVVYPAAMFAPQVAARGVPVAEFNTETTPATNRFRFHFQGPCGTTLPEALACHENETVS

Structure (SMILES) | activity change, negative = inhibition
O=C(Nc1cccc(Br)c1)c1ccc(CSc2ccccc2)cc1 | -25.6% (inactive)
O=C(Cc1ccc(Cl)cc1)Nc1ccc(C(=O)N2CCCCC2)cc1 | -15.9% (inactive)
CN(C)C(=O)c1ccc(NC(=O)c2sccc2-c2ccccc2)cc1 | 12.8% (inactive)
O=C(Cc1ccc(Cl)cc1)Nc1ccc(CN2CCCCC2)cc1 | 4.66% (inactive)
C[C@@H](CSc1ccc(Br)cc1)CN1CC[C@H](NC(=O)OCc2ccccc2)CCC1=O | 21.5% (inactive)
Cc1cccc(C)c1NC(=O)CN(Cc1ccccc1)Cc1ccccc1 | 17.6% (inactive)
CC(C)C(=O)Nc1cccc(COc2ccccc2CN(Cc2ccccc2)C(=O)OC(C)(C)C)c1 | -27.9% (inactive)
Cc1ccc(CNC(=O)CCc2ccc(S(=O)(=O)NCC(C)C)cc2)cc1 | -24.4% (inactive)
Cc1ccn2cc(CSc3ccccc3)nc2c1 | 6.69% (inactive)
Clc1ccc(SCc2cn3ccccc3n2)cc1 | -21.3% (inactive)
Cc1cccc(COC[C@H](Cc2ccccc2)N2CCN(C(=O)c3cc(Cl)cc(Cl)c3)CCC2=O)c1 | -29.7% (inactive)
CCOC(=O)C1(C)CCN1C(=O)c1cccc(Cl)c1 (stereo not drawn) | -3.12% (inactive)
COc1cc(OC)c(NS(=O)(=O)c2cc(C(=O)OCC(=O)NCC3CCCO3)ccc2OC)cc1Cl (stereo not drawn) | -26.7% (inactive)
COc1cc(C(=O)NCCN2CCN(C(=O)c3cc(OC)c(OC)c(OC)c3)CC2)cc(OC)c1OC | 3.49% (inactive)
COc1cc(C(=O)N2CCNCC2)cc(OC)c1OC | -4.5% (inactive)
CCN(C(=O)COC(=O)CNC(=O)c1ccccc1C)C1=CCCCC1 | 22.5% (inactive)
CNC(=O)CSc1nnc(-c2ccco2)n1-c1cccc(OC)c1 | 0.832% (inactive)
COc1ccc(-n2c(SCC(N)=O)nnc2-c2ccco2)cc1 | -23.9% (inactive)
COc1ccc(-c2cccc(C3CC=CC4C3C(=O)N(Cc3ccccc3)C4c3ccc(C(F)(F)F)cc3)c2)cc1 (stereo not drawn) | 23.6% (inactive)
CC(=O)N1N=C(c2cccc(NS(C)(=O)=O)c2)CC1c1cccs1 (stereo not drawn) | -25.8% (inactive)
COC(=O)c1ccc(C)c(NC(=O)CSc2sc3c(O)cc(=O)[nH]c3c2C#N)c1 | -17% (inactive)
CSc1nsc(SCC(=O)Nc2ccc(Cl)c(C(=O)O)c2)n1 | -17.9% (inactive)
CCCCc1c(-c2ccccc2F)ncn1CCc1ccccc1OC | 13.7% (inactive)

Structure (SMILES) | activity change, negative = inhibition
C[C@H](NC(=O)OCc1ccccc1)C(=O)NNC(=O)[C@H](C)NC(=O)OCc1ccccc1 | -29.1% (inactive)
CC(C)c1ccc(NC2CCCN(C(=O)CC3CCCC3)C2)cc1 (stereo not drawn) | 20.8% (inactive)
Cc1ccsc1C(=O)NNC(=O)CCN1CCN(c2ccccc2)CC1 | -24.2% (inactive)
Cc1sc(NC(=O)Cn2[nH]c(=O)c3ccccc3c2=O)nc1-c1ccccc1 | -2.7% (inactive)
Cc1ccc(-c2csc(NC(=O)Cn3[nH]c(=O)c4ccccc4c3=O)n2)cc1 | -13.9% (inactive)
CCN(c1ccccc1)S(=O)(=O)c1ccc2[nH]c(=O)[nH]c2c1 | 5.81% (inactive)
Cc1cc(C)c(OCC(=O)NCC(C)(C)N2CCOCC2)c(C)c1 | -12.2% (inactive)
Cc1ccc2cc(CN(Cc3ccc(F)cc3)Cc3nnnn3C3CCCC3)c(=O)[nH]c2c1 | 6.37% (inactive)
Cn1cc(Br)c(C(=O)Nc2c(F)c(F)c(F)c(F)c2F)n1 | -22.1% (inactive)
CN(C)CCNC(=O)c1cccc(S(=O)(=O)Nc2ccccc2F)c1 | 14% (inactive)
CCN(CC(=O)Nc1ccc(NC(C)=O)cc1)C(=O)c1ccc(COc2ccc(C(C)(C)C)cc2)cc1 | -1.48% (inactive)
COc1ccc(OCC(=O)Nc2ccc(NC(=O)c3cccs3)cc2)cc1 | -14.9% (inactive)
Cc1ccc(C(C(=O)NC2CCCC2)N(Cc2ccco2)C(=O)CCC(=O)Nc2cc(C)on2)cc1 (stereo not drawn) | -17% (inactive)
Cc1ccccc1OCC(O)CN1CCN(CC(O)COc2ccccc2C)CC1 (stereo not drawn) | 8.37% (inactive)
CCOC(=O)C1CCc2c(ccc3ccccc23)N1CCC#N (stereo not drawn) | 12.2% (inactive)
CC(C)(C)Cc1nnc(NC(=O)Cc2cccs2)s1 | 14.6% (inactive)
CN(C)CCCNC(=O)c1cc(C(=O)c2ccccc2F)c[nH]1 | 1.08% (inactive)
COc1ccc(C(=O)OCCN2CCCCC2)cc1 | -12% (inactive)
Cc1ccc(C(C(=O)NC(C)(C)C)N(Cc2ccco2)C(=O)CCC(=O)Nc2ccccn2)cc1 (stereo not drawn) | -11.8% (inactive)
CCC(C)(C)NC(=O)C(c1ccc(OC)cc1)N(Cc1ccco1)C(=O)CCC(=O)Nc1cc(C)on1 (stereo not drawn) | -28.7% (inactive)
COc1ccc([C@H]2N[C@]3(CCCN(Cc4cccn4C)C3=O)[C@H]3C(=O)N(C)C(=O)[C@@H]23)cc1 | 1.22% (inactive)
C=CCn1c(SCC(=O)c2ccc(O)c(O)c2)nnc1-c1ccc(C)cc1 | -23.6% (inactive)
COc1ccc(C)cc1N(C)C(=O)Cc1c(C(=O)O)n(C)c2ccccc12 | -31.2% (inactive)

Structure (SMILES) | activity change, negative = inhibition
COc1ccccc1NC(=O)CNc1ccc(F)c(Cl)c1 | 0.52% (inactive)
CC1CN(CCOc2ccccc2-c2ccccc2)CC(C)O1 (stereo not drawn) | -17.6% (inactive)
CCc1ccc(N(C(=O)CCC(=O)Nc2cc(C)on2)C(C(=O)NC2CCCC2)c2ccco2)cc1 (stereo not drawn) | 8.88% (inactive)
COc1cc(C(C)=O)ccc1OCc1cn(CC(=O)c2ccc(O)cc2)nn1 | 6.41% (inactive)
CS(=O)(=O)N(CC(=O)N1CCCC1)c1cccc(F)c1 | -28.6% (inactive)
CS(=O)(=O)N(CC(=O)N1CCCCCC1)c1cccc(F)c1 | -22.2% (inactive)
C#CC1(NC(=O)NCCCC)CCCCC1 | 16.7% (inactive)
Cc1ccc2nc(-c3ccccc3)c(Cc3cccc(Cl)c3)n2c1 | -3.52% (inactive)
Fc1ccc(-c2nc3ccc(Cl)cn3c2Cc2cccc(F)c2)cc1 | 12.6% (inactive)
COc1ccccc1CNS(=O)(=O)c1cccs1 | 2.11% (inactive)
C=C(C)Cn1c(N2CCN(c3ccc(OC)cc3)CC2)nc2c1c(=O)n(C)c(=O)n2C | -9.42% (inactive)
Cn1cnc2c(NCc3ccco3)ncnc21 | -20.1% (inactive)
COC(=O)c1cccc(NC(=O)CSc2nnc(COc3ccc(C#N)cc3)n2-c2ccccc2)c1 | -25.5% (inactive)
Cc1cn(CC(=O)NCc2ccccc2)c(=O)[nH]c1=O | 22.2% (inactive)
O=C1OCCOC2CCCc3oc(C4=CCCCC4)c1c32 (stereo not drawn) | -23.7% (inactive)
Cc1ccc(NS(=O)(=O)c2ccc3c(c2)N(C)CCO3)cc1 | -1.07% (inactive)
Cc1ccc2nc(SC(C)C(=O)N3CC(C)OC(C)C3)[nH]c2c1 (stereo not drawn) | 11% (inactive)
Cc1ccccc1NS(=O)(=O)c1ccc(C(=O)NCC2CCCO2)cc1 (stereo not drawn) | -30.8% (inactive)
O=C(CSc1ccccc1Cl)N1CCOCC1 | -29.6% (inactive)
O=C(c1ccc(F)cc1)N1CCOCC1 | 38.5% (inactive)
CCOc1ccc(C(C)C)cc1S(=O)(=O)n1ccnc1C | -11.2% (inactive)
Cc1ccc(S(=O)(=O)N(C)c2ccc(NS(C)(=O)=O)cc2)cc1 | -2.72% (inactive)

Reference: PubChem BioAssay AID720591 (Broad Institute, 2013)
